Compound activity from PubChem BioAssay.
Most compounds without a hit are left out; they make up all but 3.8% or so of the library.
TrxR1 substrate: substrates of rat thioredoxin reductase 1 | purified TrxR1 substrate turnover, NADPH consumption readout | Potency, µM (doses to about 114 µM), inactives show at the highest dose activity change, negative = substrate turnover | hit rate 0.01% among 390,000 | AID 588456; also: nearly all actives have a fitted effect of over 50% in size
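Rat TrxR1, dispensed at 90 nM, was prereduced with 400 uM NADPH (final) for 5 min at ~22 deg C, then incubated with compound 15 min before 400 uM selenite. A first-read NADPH fluorescence drop versus no-compound background flagged substrates.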
GLS inhibitor: blocks human kidney-isoform glutaminase activity | GLS enzymatic activity, qHTS titration | hit rate 0.21% among 410,000 | Potency, µM (top dose mostly 45.5 µM), inactives show top-dose activity change, negative = inhibition, actives largely listed as inhibitors | AID 624170
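hKGA in 45 mM KH2PO4 (pH 8.2), 0.02% Tween-20 with compound, then 1mM L-Glutamine (stock as added) plus glutamate oxidase/HRP/Amplex red coupling mix. Fluorescence read initially and after 30 min at RT; signal change reflects glutamate formation.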
VDR inh: inhibitors of human vitamin D receptor; hit rate 0.93% among 400,000; P11473; Potency, µM, for inactives: max response, negative = inhibition, most hits filed as inhibitors; VDR-SRC2-3 peptide fluorescence polarization, 2 h; AID 504847
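Reagent solutions, kept cold and dark, are dispensed first; compounds are then pinned in at 23 nl, plates briefly spun, and incubated 2 h at ambient temperature. Inhibition of VDR–SRC2-3 peptide binding is read by fluorescence polarization.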
GCN5L2 inh: GCN5L2 (KAT2A) acetyltransferase inhibition | Q92830 | GCN5L2 HAT assay, ThioGlo1 CoA-SH fluorescence | Potency, µM (highest dose often 58.9 µM), without a hit: top-dose activity change, negative = inhibition, most hits filed as inhibitors | hit rate 0.21% among 390,000
Target sequence (Q92830 whole entry, looked up): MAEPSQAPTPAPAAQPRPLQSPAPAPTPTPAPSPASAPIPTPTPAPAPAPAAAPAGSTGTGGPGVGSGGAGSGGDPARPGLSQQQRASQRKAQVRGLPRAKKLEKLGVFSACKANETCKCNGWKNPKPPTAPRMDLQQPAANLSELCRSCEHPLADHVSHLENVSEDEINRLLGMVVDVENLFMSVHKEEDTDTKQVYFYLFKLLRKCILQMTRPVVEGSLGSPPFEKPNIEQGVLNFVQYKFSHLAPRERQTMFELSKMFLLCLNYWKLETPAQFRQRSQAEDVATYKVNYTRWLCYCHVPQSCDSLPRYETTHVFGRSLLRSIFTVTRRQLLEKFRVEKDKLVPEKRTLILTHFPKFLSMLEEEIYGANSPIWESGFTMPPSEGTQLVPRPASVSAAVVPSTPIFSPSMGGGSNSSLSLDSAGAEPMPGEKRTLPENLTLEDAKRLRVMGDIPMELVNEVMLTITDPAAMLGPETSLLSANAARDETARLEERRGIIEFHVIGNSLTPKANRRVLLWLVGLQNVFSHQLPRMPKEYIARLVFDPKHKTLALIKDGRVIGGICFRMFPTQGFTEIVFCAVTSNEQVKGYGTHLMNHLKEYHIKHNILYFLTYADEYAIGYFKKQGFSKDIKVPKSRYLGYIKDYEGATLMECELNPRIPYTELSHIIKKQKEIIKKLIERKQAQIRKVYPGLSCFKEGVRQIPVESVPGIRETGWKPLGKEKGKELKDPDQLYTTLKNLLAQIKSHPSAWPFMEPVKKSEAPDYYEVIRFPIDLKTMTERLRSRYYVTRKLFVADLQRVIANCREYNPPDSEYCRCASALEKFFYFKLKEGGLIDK
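qHTS, 1536-well. 20nM enzyme, pH 7.5 HEPES/EDTA/Tween-20 buffer; 15 min compound preinc., RT. Start: 75uM H3(1-25), 70uM AcCoA, 50uM ThioGlo1. Read Ex340/Em540 at t=0 (autofluorescence flag) and t=20 min.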
Sfp PPTase inh: Sfp phosphopantetheinyl transferase inhibition; Biochemical Sfp PPTase activity, qHTS; Q9F4F7; hit rate 3.5% among 310,000; Potency, µM, for the others: largest response in the series, negative = inhibition, hits mostly inhibitors;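 also: the enzyme is Sfp with the accession as filed and its product quenches rhodamine fluorescence; 0% = enzyme reaction without inhibitor and -100% = no enzyme wells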
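Fluorescence-quenching assay: 15 nM Sfp-PPTase preincubated 15 min at room temperature with compound, then 5 uM rhodamine-CoA and 12.5 uM BHQ-2-labelled YbbR peptide added. Fluorescence (ex 525/em 598 nm) read at start and after 30 min; difference gives rate.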
TrxR1 inh: rat TrxR1 inhibition; recombinant rTrxR1, NADPH fluorescence consumption, selenite substrate; AID 588453; hit rate 1% among 390,000; Potency, µM (highest dose often 114 µM), inactives show top-dose activity change, negative = inhibition, hits mostly inhibitors; O89049; also: nearly all actives have a fitted effect of over 65% in size
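Rat TrxR1 (90 nM in the dispensed reagent) was pre-reduced with 400 uM NADPH for 5 min at room temperature, then incubated with compound for 15 min. After 400 uM selenite was added, NADPH fluorescence (Ex 340/Em 450 nm) was followed for 8 min.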
Active calls of the source: *; ? = inconclusive; / = no result given; ! = not confirmed by another sample; [ ] = remark or other dose. Calls follow the shape of the dose curve; as a rule, active = well fitted curve in the direction sought with a large enough effect; inconclusive = small, poorly fitted or top-dose-only effect, or another doubt; inactive = no such curve, though single readings can be large; an effect the other way counts as inactive or inconclusive. Unless noted, % is scaled to controls: 0 for no effect and ±100 for the full control effect; potency is read from the fitted curve at half-maximal effect.

SMILES	TrxR1 substrate	GLS inhibitor	VDR inh	GCN5L2 inh	Sfp PPTase inh	TrxR1 inh
COCCN1CSC(=S)N(Cc2ccco2)C1	-4.8%	2.9%	89.1µM*	-2.5%	31.6µM*	?
CCOC(=O)CC1=NN(c2ccccc2)C(=O)/C1=C\c1ccc(OC)cc1OC	-1.5%[57.1 µM]	?	50.1µM*	-5.8%	-16.6%	-22.7%[57.1 µM]
O=C(CNC(=O)c1ccc(Br)o1)NCc1ccc(Cl)cc1Cl	0.7%	-4.0%	-16.1%	-1.3%	10.0%	13.8%
COc1cccc(C2C(C#N)=C(N)Oc3c2oc(CO)cc3=O)c1 (configuration not stated)	-4.5%	-6.2%	9.5%	-5.4%	11.7%	-35.4%
Cc1cc(C)nc(SCC(=O)N/N=C/c2cccc([N+](=O)[O-])c2)n1	15.3%[57.1 µM]	?	79.4µM*	1.0%	-1.1%	3.9%
CN(C)c1ccc(-c2nc(N(C)Cc3ccco3)c3ccccc3n2)cc1	/	/	?	?	25.1µM*	/
S=C(c1ccc(-c2ccc(Cl)c(Cl)c2)o1)N1CCOCC1	-6.8%	0.0%	-4.1%	-10.9%	15.8µM*	28.2µM*
Cc1ccc(C(C)(C)C)cc1S(=O)(=O)N1CCC(C(=O)N2CCN(c3ccc(O)cc3)CC2)CC1	-15.1%	11.5%	5.0%	-5.4%	/	-10.8%
CCOC(=O)c1c(N)ssc1=S	4.0%	63.1%	-25.8%	-14.6%	22.4µM*	-22.2%
CC1C=C[C@@H]2[C@H](C1)C(=O)N(Cc1ccccc1)[C@H]2c1ccccc1Br (some centres not stated)	/	/	44.7µM*	-19.9%	-14.6%	/
COC(=O)Nc1ccccc1C(=O)N1CCN(c2ccc(C)cc2)CC1	2.0%	-2.5%	2.5%	2.2%	2.0%	-1.3%
CN(C)Cc1cc(C(C)(C)C)cc(C(C)(C)C)c1O	-6.7%	-2.3%	2.0%	-0.2%	9.8%	-11.7%
CCc1c(C)c2cc3c(c(C)c2oc1=O)OCN(CCc1ccc(OC)c(OC)c1)C3	526.5%	-1.0%	-2.0%	?	/	?
COc1cc(/C=C2/C(=N)N3N=C(CC(=O)N4CCOCC4)SC3=NC2=O)ccc1OCc1ccccc1	3.1%	-5.7%	-13.5%	-18.4%	1.6%	30.9%
Cc1cc2ncc(-c3cccs3)nc2cc1C	23.9%	-1.3%	1.1%	0.0%	6.2%	28.4%
Cc1ccc(NC(=O)N2CC3CCCN3c3ccccc32)c(C)c1 (configuration not stated)	-1.6%[57.1 µM]	29.2%	-2.6%	12.6%	/	-0.7%[57.1 µM]
O=C(/C=C/c1ccc(O)cc1)c1ccccc1O	/	/	5.62µM*	-26.7%	-43.5%	/
COc1ccc(CN(C(=O)/C=C/c2ccccc2Cl)C2CCS(=O)(=O)C2)cc1 (configuration not stated)	0.9%	2.0%	-31.1%	-1.2%	7.2%	30.2%
O=C1Nc2ccccc2/C1=C/c1ccc([N+](=O)[O-])cc1	-9.5%	-14.4%	-9.8%	0.1%	5.2%	-10.1%
CC1(C)OCC(CNC(=O)c2[nH]c(C(F)(F)F)nc2-c2ccccc2)O1 (configuration not stated)	/	5.5%	/	/	/	/
COc1ccc(OC)c(-c2c3c([nH]c(=S)c2C#N)CCCC3)c1	0.1%[57.1 µM]	2.0%	2.9%	-8.9%	22.4µM*	?
O=C(Nc1ccc(C(F)(F)F)cc1)c1ccc2ncsc2c1	5.3%	2.6%	?	-2.5%	79.4µM*	39.1%
S=C(Nc1ccccc1)N1CCn2c1nc1ccccc12	2.0%	-1.4%	14.5%	-14.9%	21.7%	22.2%
CC(C)CC(=O)Nc1sc2c(c1C#N)CC(C)(C)NC2(C)C	1.7%[57.1 µM]	12.7%	12.8%	39.3%	10.4%	-5.0%[57.1 µM]
Cc1cccc(C(=O)n2c(=S)nc3ccccn32)c1	-9.5%	?	79.4µM*	-6.7%[0.501 µM]	39.8µM*	-13.0%[57.1 µM]
SMILES	TrxR1 substrate	GLS inhibitor	VDR inh	GCN5L2 inh	Sfp PPTase inh	TrxR1 inh
CCCOC(=O)c1c(N)sc2c1CCC2	2.2%[57.1 µM]	16.7%	-12.5%	-4.9%	50.1µM*	?
O=C(OCc1nnc(-c2ccc(Br)cc2)o1)c1ccco1	-7.2%	-11.0%	2.6%	-6.0%	10.3%	-9.6%
COc1cccc(-n2c(-c3cccc(S(=O)(=O)N(C)C)c3)n[nH]c2=S)c1	7.3%[57.1 µM]	-37.3%	-10.9%	-3.4%	50.1µM*	-13.4%[57.1 µM]
CC(=O)c1ccc(NC(=O)CSc2ccc(-c3ccco3)nn2)cc1	-8.7%	-0.5%	-2.9%	?	39.8µM*	?
Cc1cc(C)nc(Sc2ccc([N+](=O)[O-])cc2[N+](=O)[O-])n1	-14.8%	-2.8%	-19.4%	-2.8%	18.2%	10µM*
O=C1C=CC(=O)N1CCNc1ncc(C(F)(F)F)cc1Cl	-6.9%	?	22.4µM*	0.0%	7.08µM*	2µM*
Cc1ccc(C(=O)NC(=S)Nc2ccc(S(=O)(=O)N3CCN(C)CC3)cc2)cc1	-9.0%	26.9%	-4.7%	-8.6%	?	50.1µM*
Cc1noc(NS(=O)(=O)c2ccc(NC(=O)CSc3ncccn3)cc2)c1C	-7.0%	-0.7%	-17.2%	-2.6%	28.0%	-5.0%
Oc1ccc(N2CCN(c3ncnc4sc(-c5ccccc5)cc34)CC2)cc1	-1.7%	?	10.3%	2.2%	20µM*	19.7%[57.1 µM]
CC(NC(=O)/C(C#N)=C/c1ccc([N+](=O)[O-])o1)c1ccccc1 (configuration not stated)	-7.8%	-2.6%	25.1µM*	-19.5%	-18.3%	7.94µM*
CCN1CCC(O)(/C=C/c2ccc(C(C)C)cc2)C(C(=O)/C=C/c2ccc(C(C)C)cc2)C1 (configuration not stated)	-13.6%	5.0%	39.8µM*	/	/	7.94µM*
Cc1nc2cc(-c3ccsc3-n3c(C)ccc3C)[nH]n2c(=O)c1Cl	-8.7%	3.7%	-18.9%	?	?	-29.5%
O=C1CC(N2CCN(C3CC(=O)N(CCc4ccccc4)C3=O)CC2)C(=O)N1CCc1ccccc1 (configuration not stated)	-1.0%	-6.6%	3.2%	0.1%	15.1%	10.1%
Cc1cc(N2CCc3ccccc32)n2ncnc2n1	-10.5%	-0.6%	-12.4%	/	/	-18.1%
O=C(c1ccccc1)N1CCN(C(=O)c2cccnc2)CC1	-4.3%	0.9%	-2.2%	-2.3%	-3.5%	16.8%
CCCS(=O)(=O)c1c(S(=O)(=O)CCC)c2c(N)cccn2c1C(=O)c1ccc(Br)cc1	0.6%[57.1 µM]	-2.8%	-5.6%	-13.7%	-24.0%	?
O=C(c1ccco1)N(CCC(c1ccccc1)c1ccco1)Cc1ccco1 (configuration not stated)	-1.7%	?	?	?	?	?
CC(C)CCNC(=O)C12CN(Cc3ccccc3)CC1C(c1ccc([N+](=O)[O-])cc1)=NO2 (configuration not stated)	8.6%[57.1 µM]	6.6%	-10.3%	-29.3%	14.1µM*	0.2%
Cc1c(N2C(=O)/C(=C/c3cccc4ccccc34)SC2=S)c(=O)n(-c2ccccc2)n1C	1.4%	10.1%	-5.7%	/	/	8.7%
COC1=C(OC)C(=O)C(Sc2ccc3ccccc3c2)=CC1=O	9.9%[57.1 µM]	10µM*	8.91µM*	/	/	?
COc1cc(NC(=S)N2CCN(CCO)CC2)c(OC)cc1Cl	-0.8%	-3.1%	-14.7%	0.6%	-5.7%	6.9%
